# Screens: PubChem, several laboratories
# Gli-Sufu antag – blocks Gli-Sufu signaling in a luciferase reporter; Sufu-KO-LIGHT fibroblasts, Gli luciferase reporter luminescence; inhibition, % at 5 µM; 340,000 compounds, 0.74% hits;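 active = inhibition above about 55%, limit read from the data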;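 also: 0% = DMSO-treated cells and 100% = wells with medium but no cells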
# 697 NFkB inh – lowers PMA/ionomycin-induced NF-kB signal in 697 B cells; 330,000 compounds, 0.33% hits; inhibition, % at 4 µM; 697 B-cell NF-kB luciferase reporter, 16 h; AID 435022; in the data active = inhibition above about 35%
# Beta cell apopt – beta cell apoptosis inhibition. INS-1E cytokine-induced death, ATP luminescence, 48 h; percent of positive-control rescue, neutral wells zero. protection from apoptosis, % (concentration not given with the values). 300,000 compounds, 0.8% hits;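 active = Every replicate reaches about 75%, or at least half do and their mean reaches it too, limit read from the data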;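 also: 0% = cytokine-treated negative control wells and 100% = positive control rescue; higher means more ATP so stronger rescue from cytokine killing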
# Jurkat NFkB inh – lowers PMA/ionomycin-induced NF-kB signal in Jurkat cells. AID 435003. PMA/ionomycin-induced NF-kB luciferase reporter, luminescence. 330,000 compounds, 0.53% hits. inhibition, % at 4 µM; in the data active = inhibition above about 50%
# Mdm2 MdmX PPI – human Mdm2/MdmX binding inhibition | SaOS-2 split-luciferase Mdm2/MdmX complementation, luminescence | 330,000 compounds, 3% hits | AID 485346 | inhibition, % at 8 µM;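 active = inhibition of at least 50% at 8 µM in the primary screen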
# Target sequence (O15151 whole entry, looked up): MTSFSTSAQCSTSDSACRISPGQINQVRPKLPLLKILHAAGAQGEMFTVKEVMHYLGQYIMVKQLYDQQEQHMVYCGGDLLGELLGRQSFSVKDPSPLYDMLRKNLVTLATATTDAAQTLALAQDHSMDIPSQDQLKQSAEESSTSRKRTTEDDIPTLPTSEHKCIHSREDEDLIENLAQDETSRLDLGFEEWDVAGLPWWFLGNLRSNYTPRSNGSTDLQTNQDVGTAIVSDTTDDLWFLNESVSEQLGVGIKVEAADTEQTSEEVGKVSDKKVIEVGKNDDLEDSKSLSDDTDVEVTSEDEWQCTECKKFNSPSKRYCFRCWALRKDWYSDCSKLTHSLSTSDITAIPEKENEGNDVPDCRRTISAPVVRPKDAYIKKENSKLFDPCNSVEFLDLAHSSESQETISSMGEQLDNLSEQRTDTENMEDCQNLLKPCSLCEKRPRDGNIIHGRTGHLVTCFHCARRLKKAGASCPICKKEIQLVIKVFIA
# Target sequence (Q00987 whole entry, looked up): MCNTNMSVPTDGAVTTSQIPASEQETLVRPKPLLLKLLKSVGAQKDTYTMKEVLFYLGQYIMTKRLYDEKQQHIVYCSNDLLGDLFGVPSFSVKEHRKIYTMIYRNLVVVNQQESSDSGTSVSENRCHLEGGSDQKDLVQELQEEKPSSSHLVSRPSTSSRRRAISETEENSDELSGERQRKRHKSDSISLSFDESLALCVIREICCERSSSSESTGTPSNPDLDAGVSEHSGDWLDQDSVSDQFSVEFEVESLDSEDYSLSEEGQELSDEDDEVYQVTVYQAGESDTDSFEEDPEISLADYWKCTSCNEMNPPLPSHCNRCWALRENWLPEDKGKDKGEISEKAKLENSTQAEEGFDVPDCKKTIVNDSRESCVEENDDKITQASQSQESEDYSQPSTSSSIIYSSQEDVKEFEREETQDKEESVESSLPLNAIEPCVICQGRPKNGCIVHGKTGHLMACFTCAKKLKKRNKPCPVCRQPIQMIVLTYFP
# Gli-Sufu confirm – Gli-SUFU antagonism confirmation, single concentration | inhibition, % at 5 µM | shares compounds with Gli-Sufu antag | AID 602428 | 2,500 compounds, 40% hits | Sufu-KO-LIGHT cells, Gli luciferase reporter, luminescence;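 active = mean inhibition at 5 µM reaching about 45%, limit read from the data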;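 also: plate controls were DMSO-treated cells for no effect and wells lacking cells for full effect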
# SufuKO cytotox – cytotoxicity counter-screen for Gli-SUFU antagonists; cytotoxicity, % at 5 µM; Sufu-KO-LIGHT cells cytotoxicity, ATP luminescence; 2,500 compounds, 32% hits; shares compounds with Gli-Sufu antag;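 active = mean cytotoxicity at 5 µM above about 25%, limit read from the data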;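 also: cells exposed to compound overnight for roughly 16 to 18 hours; plate controls were DMSO wells with cells for no effect and medium without cells for full effect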
# Wnt3a counter – Wnt3a reporter inhibition counter-screen | shares compounds with Gli-Sufu antag | inhibition, % at 6.25 µM | 2,500 compounds, 20% hits | Wnt-LIGHT cells, Wnt3a-driven luciferase reporter, luminescence;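 active = mean inhibition above about 25%, limit read from the data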
# The depositor's hits bear a star; nt = no result shown. Hits are enriched below; roughly 4% of the tested compounds scored in any of these assays.
SMILES,Gli-Sufu antag,697 NFkB inh,Beta cell apopt,Jurkat NFkB inh,Mdm2 MdmX PPI,Gli-Sufu confirm,SufuKO cytotox,Wnt3a counter
Cc1c2cnn(CC(=O)NCCN3CCOCC3)c(=O)c2c(C)n1Cc1ccc(F)cc1,8,1,-5,16,28,nt,nt,nt
CN(C1CCCCC1)S(=O)(=O)c1ccc(SCC(=O)C(C)(C)C)nc1,6,-2,0,-9,14,nt,nt,nt
CCN(CC)CCC(c1ccc(N(C)C)cc1)c1c(OC)cc(OC)c2c(-c3ccccc3)cc(=O)oc12 (centres undefined),11,-8,1,6,46,nt,nt,nt
COc1ccc(CNC(=O)C2(CC3CC(c4ccccc4)=NO3)CCNCC2)cc1 (centres undefined),5,-2,-2,8,20,nt,nt,nt
NC(=O)CC(NC(=O)c1ccccc1)c1ccc(N2CCCCCC2)c([N+](=O)[O-])c1 (centres undefined),56*,-15,0,14,-5,36,21,-44
O=c1[nH]c(=S)[nH]cc1Oc1ccc(Br)cc1Br,7,nt,nt,nt,nt,nt,nt,nt
COc1ccc(OC)c(CN2CCCC(CO)C2)c1 (centres undefined),59*,16,-5,5,-9,17,-4,11
CC(C)COc1ccc(C/C(N)=N/n2cnnc2)cc1,62*,-11,35,20,3,46*,20,26*
C=CCNC(=O)c1ccc(CN2CCC(Cc3ccccc3)CC2)cc1,56*,-3,-1,19,11,16,18,-6
Cc1c(/C=N/NC(=O)c2ccccc2O)c2ccccn2c1C(=O)c1ccc(F)cc1,79*,2,4,9,34,71*,1,-128
CNCCCOc1ccc(C)cc1Br,1,-8,-1,9,-16,nt,nt,nt
Cc1cccc2cc(-c3ccccc3)c(-c3ccccc3)c[n+]12,62*,nt,99*,nt,nt,52*,29*,-34
CCN(CC)S(=O)(=O)c1ccc(N/N=C/c2cccnc2)nc1,-2,27,-3,-4,0,nt,nt,nt
O=c1c2ccccc2nc2n1CCCCC2,0,3,-2,-1,6,nt,nt,nt
Clc1ccc(-c2cn(-c3ccccc3)c3[n+]2CCS3)cc1,56*,-18,10,7,2,56*,24,-12
COc1ccc(-c2cn(-c3ccc(C)c(C)c3)c(=S)[nH]2)cc1OC,40,-4,-2,-19,13,nt,nt,nt
CCc1cccc(CC)c1NC(=O)C(CC)Sc1nc2ccncc2[nH]1 (centres undefined),1,0,4,-4,7,nt,nt,nt
COc1ccc(CN(C)Cc2nc(Cc3cccc(F)c3)no2)c2cccnc12,63*,-38,62,30,14,54*,18,27*
CC(C)OC(=O)c1cc(C(=O)c2cc(Br)ccc2O)coc1=N,35,1,0,3,7,nt,nt,nt
O=C(Cc1ccccc1F)Nc1nc2ccccc2[nH]1,67*,-32,11,-23,-44,12,8,-34
COc1ccc(/C=N/N(C)c2cc(=O)n(C)c(=O)[nH]2)cc1OC,-13,-7,58,-3,10,nt,nt,nt
COc1ccc(C)cc1NC(=O)Nc1ccc(C(=O)N2CCCC2)cc1,-23,7,12,3,16,nt,nt,nt
O=C1CC(c2cccc(Br)c2)C2=C(COC2=O)N1 (centres undefined),15,-31,-3,-23,-24,nt,nt,nt
COc1cc(CNCc2cc(OC)ccc2OC)cc(OC)c1,57*,-12,nt,14,-14,14,10,-2
O=C(c1ccc(=O)[nH]n1)N1CCN(S(=O)(=O)c2ccc3ccccc3c2)CC1,63*,12,8,3,6,14,1,-8
SMILES,Gli-Sufu antag,697 NFkB inh,Beta cell apopt,Jurkat NFkB inh,Mdm2 MdmX PPI,Gli-Sufu confirm,SufuKO cytotox,Wnt3a counter
Cc1cc(C)cc(N(CCC#N)C(=O)CSc2n[nH]c(N)n2)c1,-1,-1,0,-42,-11,nt,nt,nt
CCOC(=O)N1CCN(C(=O)CSc2ccc3nnc(-c4ccncc4)n3n2)CC1,59*,-1,-8,-3,-3,9,33*,-12
CC(C)CC1NC(=O)c2ccc(Cl)cc2-n2c1nc1ccc(Cl)cc1c2=O (centres undefined),nt,3,1,2,4,nt,nt,nt
NNc1nc2sc3c(c2c(=O)n1Cc1ccccc1)CCC3,-6,13,-4,-19,-6,nt,nt,nt
Cc1[nH]c2ccccc2c1[C@H]1[C@@H](CC#N)C1(C)C,51,13,-2,-1,10,22,5,-6
CCCN(C(=O)c1cc(S(=O)(=O)N2CCCCCC2)ccc1OC)C1CCS(=O)(=O)C1 (centres undefined),3,-1,3,1,22,nt,nt,nt
O=C(Nc1ccc2oc(-c3cccc4ccccc34)nc2c1)c1ncn[nH]1,-43,-120,6,-35,-61,nt,nt,nt
O=C(c1ccc(S(=O)(=O)N2CCCC2)cc1)N1CCCCCC1,5,17,nt,10,-17,nt,nt,nt
Nc1nnn(CC(=O)N/N=C/C=C/c2ccccc2)n1,-3,3,-10,-8,15,nt,nt,nt
O=C(NCc1ccco1)c1ccc(Cl)nc1,0,5,-9,8,-4,nt,nt,nt
COc1ccc(-c2cc(C)no2)cc1S(=O)(=O)NCC(C)c1ccccc1 (centres undefined),76*,-7,-5,-11,-23,27,7,-39
O=S(=O)(c1ccc2c(c1)nc(COc1ccc(Cl)cc1)n2CC1CCCO1)N1CCOCC1 (centres undefined),60*,-23,-3,1,-10,45*,9,33*
CCCCOC(=O)Cn1c(=O)n(CC(=O)OCCCC)c2ccccc21,-13,-5,-4,-2,-8,nt,nt,nt
Cc1nn(CCCC(=O)Nc2cc(Oc3ccccc3)cc([N+](=O)[O-])c2)c(C)c1[N+](=O)[O-],5,-20,8,15,20,nt,nt,nt
